Only some compounds are listed: those with a hit (about 3.9% of all), similar ones and a draw of the others.
NSD2 inh: blocks human histone methyltransferase NSD2; O96028; NSD2 peptide methylation, AlphaScreen, 120 min; inhibition, % at 12.5 µM; 310,000 compounds, 0.54% hits; AID 743445; in the data active means inhibition above about 50%
ALR H2O2 inh: inhibitors of human sulfhydryl oxidase ALR; P55789; 290,000 compounds, 3.8% hits; purified ALR, DTT oxidation, H2O2 HRP-luminol luminescence; inhibition, % (test concentration not listed);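 active means mean replicate inhibition above about 79%, with every replicate also reaching it, limit read from the data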
CDK5 p35 inh: inhibitors of human CDK5/p35 kinase. Q00535+Q15078. Recombinant CDK5/p35, ADP-Glo luminescence, 60 min. inhibition, % at 10 µM. 330,000 compounds, 0.01% hits;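 active means highest replicate inhibition of at least 50% and at least 75% of replicates reaching 50%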;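 further: plate controls were DMSO neutral control for no effect and GW8510 at 10 µM for full effect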
Target sequence (Q00535 whole entry, looked up): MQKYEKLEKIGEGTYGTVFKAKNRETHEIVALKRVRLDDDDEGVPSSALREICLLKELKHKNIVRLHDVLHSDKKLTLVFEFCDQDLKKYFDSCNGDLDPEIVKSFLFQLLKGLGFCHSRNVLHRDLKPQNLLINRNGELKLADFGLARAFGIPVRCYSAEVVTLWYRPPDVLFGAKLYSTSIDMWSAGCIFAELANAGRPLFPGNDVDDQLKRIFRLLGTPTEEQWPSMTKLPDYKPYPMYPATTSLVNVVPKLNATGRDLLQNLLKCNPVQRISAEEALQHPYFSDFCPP
Target sequence (Q15078 whole entry, looked up): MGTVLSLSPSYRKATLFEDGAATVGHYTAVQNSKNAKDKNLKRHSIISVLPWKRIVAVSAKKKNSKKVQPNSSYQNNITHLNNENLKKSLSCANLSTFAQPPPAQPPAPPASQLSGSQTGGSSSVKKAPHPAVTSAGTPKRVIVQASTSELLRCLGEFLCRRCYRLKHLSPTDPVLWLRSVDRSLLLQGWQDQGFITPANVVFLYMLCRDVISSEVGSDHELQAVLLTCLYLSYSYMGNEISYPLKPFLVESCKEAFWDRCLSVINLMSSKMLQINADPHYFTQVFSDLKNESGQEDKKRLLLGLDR
CASP6 VEID inh: caspase-6 (human) enzyme inhibition; P55212; purified caspase-6, Z-VEID-R110 cleavage fluorescence; inhibition, % at 12.5 µM; 350,000 compounds, 0.53% hits; AID 686996;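 active means mean inhibition across replicates at least about 35%, with every replicate also reaching that limit, limit read from the data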;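 further: 0% = median of neutral control wells and 100% = no fluorescence left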
Mot1-301 SUMO: inhibitors of SUMOylation pathway: yeast Mot1-301 growth rescue | S. cerevisiae Mot1-301 growth rescue, ATP luminescence, 38.5C; percent above DMSO median, 100 means doubled | growth rescue, % at 18.8 µM | 320,000 compounds, 1% hits | AID 2716;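 active means every valid replicate shows activation above 250% relative to neutral control wells; inactive means the rest, any valid replicate at or below 250%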;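 further: OY570 slx delta 5 strain wells were the positive control but not used for scaling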
N-glyco inh: N-linked glycosylation inhibition. reporter increase, % at 12.5 µM. AID 588692. D54 ERlucT glycosylation luciferase reporter, 24 h; percent of 100 nM tunicamycin response. 360,000 compounds, 0.23% hits;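 active means mean luciferase reporter signal, scaled so untreated is 0 and the glycosylation-blocking control 100, at or above a set limit in every replicate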;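 further: luciferase carries N-glycosylation sites so blocking glycosylation raises the light; 0% = median of neutral control wells and 100% = median of 100 nM tunicamycin wells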
Mot1 SUMO dose: inhibits SUMO pathway, affecting Mot1-301 yeast growth | shares compounds with Mot1-301 SUMO | 2,300 tested, under 10 active | growth activity, percent, % at 42 µM | S. cerevisiae Mot1-301 galactose growth, ATP luminescence, 24 h; -100 = growth of slx-deleted rescue strain;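 active means Signal drops as the depositor expects, and the fitted half-maximal dose is no more than ten times the top valid tested dose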;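 further: more negative values mean stronger growth rescue toward the control strain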
* hit, by the source's call; x = not tested or not shown; + = active, no number; [ ] = remark or other dose.

SMILES	NSD2 inh	ALR H2O2 inh	CDK5 p35 inh	CASP6 VEID inh	Mot1-301 SUMO	N-glyco inh	Mot1 SUMO dose
O=S(=O)(NCc1ccco1)c1ccc2ccccc2c1	2	-6	1	1	430*	1	0
CCOC(=O)c1sc(NC(=O)CSc2n[nH]c(-c3ccc(Cl)cc3Cl)n2)c(C#N)c1C	5	21	-2	x	459*	1	0
C[C@@H]1CCCCO[C@H](CN(C)C(=O)c2ccccc2)[C@H](C)CN([C@@H](C)CO)C(=O)c2cc(N(C)C)ccc2O1	x	x	x	2	x	x	x
C[C@@H]1CN([C@H](C)CO)C(=O)c2cc(NC(=O)Nc3ccc4c(c3)OCO4)ccc2O[C@H]1CN(C)S(=O)(=O)c1ccccc1	x	x	x	1	x	x	x
C[C@H]1CN([C@@H](C)CO)C(=O)c2cc(NC(=O)CCC(F)(F)F)ccc2O[C@H]1CN(C)C(=O)Nc1cccc2ccccc12	x	x	x	1	x	x	x
Nc1ccc(S(=O)(=O)NNC(=O)C(=O)NNc2ccccc2)cc1	21	x	-1	0	405*	3	0
Cc1noc(C)c1NC(=O)Nc1ccc2c(c1)C(=O)N([C@@H](C)CO)C[C@@H](C)[C@H](CN(C)C(=O)C1CCCCC1)OCCCC[C@@H](C)O2	x	x	x	1	x	x	x
COc1cccc(/C=N/n2cnc3ccccc32)c1OC	-1	5	0	x	406*	-7	-1
CCOC(=O)c1oc2ccccc2c1COC(=O)CNC(=O)c1cccc(C)c1	-1	2	0	7	984*	-1	0
NC1=NC(=O)/C(=C/c2ccc(OCC(=O)O)cc2)S1	0	-19	1	-1	1	-2	x
O=C(C1CCN(C2CC(=O)N(c3cccc(Cl)c3)C2=O)CC1)N1CCCC1 (configuration not stated)	0	2	-1	x	417*	0	-1
NC(=O)C1CCN(C2CC(=O)N(c3ccc(F)c(Cl)c3)C2=O)CC1 (configuration not stated)	0	-10	-1	x	649*	1	-1
O=C1C2CCCCN2C(=O)N1CCCCN1CCN(c2ccccc2Oc2ccccc2)CC1 (configuration not stated)	6	26	-1	2	431*	-4	0
COc1ccc(C(=O)Sc2ccc(Cl)cc2)cc1OC	-2	-17	0	x	+	1	0
Cc1cc(NCCCN2CCOCC2)n2nc(C)c(-c3ccccc3)c2n1	2	x	-1	x	0	0	x
O=C(NCc1cccc(F)c1)[C@@H]1[C@@H](CO)[C@@H]2Cn3c(cccc3=O)[C@H]1N2	x	x	x	0	x	x	x
COc1cc([N+](=O)[O-])cc(/C=N/NC(=O)c2cc(C)nc3ccccc23)c1O	-2	2	0	4	758*	2	1
O=C(C[C@H]1CC[C@H](NC(=O)CC2CC2)[C@@H](CO)O1)NCc1ccc(-c2ccccc2)cc1	x	x	x	-2	x	x	x
CNc1ccc(C(=O)c2ccccc2C(=O)O)cc1[N+](=O)[O-]	-2	-7	-2	0	-19	-3	x
CCCn1cc(SCC(=O)NCC2CCCO2)c2ccccc21 (configuration not stated)	x	7	3	0	0	0	x
COc1ccc(CN(C)C(=O)c2sccc2-c2ccccc2)c(OC)c1	-2	1	2	2	485*	x	0
COc1cc(C(=O)OCC(=O)NCc2ccccc2)cc(NC(=O)c2ccco2)c1OC	0	9	1	x	383*	1	0
CNC[C@H]1Oc2ccc(NC(=O)Nc3ccc(C(F)(F)F)cc3)cc2C(=O)N([C@@H](C)CO)C[C@@H]1C	x	x	x	-4	x	x	x
C[C@@H]1CCCCO[C@@H](CN(C)C(=O)c2ccncc2)[C@@H](C)CN([C@@H](C)CO)C(=O)c2cc(NC(=O)C3CCCCC3)ccc2O1	x	x	x	-1	x	x	x
Cc1cc(C)nc(NCC(O)COc2ccccc2C)n1 (configuration not stated)	x	0	-1	x	-8	1	x
SMILES	NSD2 inh	ALR H2O2 inh	CDK5 p35 inh	CASP6 VEID inh	Mot1-301 SUMO	N-glyco inh	Mot1 SUMO dose
COc1cc(CNc2ccc(N3CCCC3)cc2)cc(Cl)c1OC	12	19	2	-1	-8	10	x
c1ccc(C[C@H]2CNCCN2CCCCC2CCCCC2)cc1	x	-1	-1	-1	-34	-6	x
Cn1cc(/C=N/Nc2ccccc2)c2ccccc21	2	-20	1	0	69	0	x
CC(=O)N1c2ccc([N+](=O)[O-])cc2NC(=O)CC1C (configuration not stated)	-4	-6	-1	x	600*	2	-1
CCOC(=O)CNC(=O)c1c(C)nn(C)c1Cl	-4	-13	0	-4	669*	1	1
COc1cc(CO)cc(I)c1O[C@H]1C=C(C(=O)NCCO)C[C@@H](N(CC2CCCCC2)C(=O)c2ccc(C(F)(F)F)cc2)[C@@H]1O	x	x	x	2	x	x	x
O=[N+]([O-])c1nn(-c2ccc(Cl)cc2)n(O)c1=NCc1ccccc1Cl	x	x	1	3	+	-1	-1
CN1[C@@H]2Cn3c(ccc(-c4ccncc4)c3=O)[C@H]1[C@@H](C(=O)NC1CCCCC1)[C@@H]2CO	x	x	x	2	x	x	x
COc1ccc(C)cc1S(=O)(=O)NC1CCCCCC1	2	1	0	0	-13	-2	x
O=C(NC1CCCCCC1)C1CCN(S(=O)(=O)c2cccc3cccnc23)CC1	x	38	-1	-2	561*	-2	1
CCn1cc(CCCC(=O)NCc2ccccc2OC)c2ccccc21	-1	0	0	2	888*	0	0
COc1ccc(C(=O)NNC(=S)NC(=O)c2ccc(Cl)cc2)cc1	1	-20	2	-1	4	x	x
O=C(Cc1cccs1)Nc1cccc(-c2nnc(-c3ccco3)o2)c1	-2	-17	1	4	522*	1	-1
COc1ccccc1S(=O)(=O)N[C@@H]1CC[C@H](CCNC(=O)C2CCC2)O[C@H]1CO	x	x	x	1	x	x	x
CC(C)c1cccc(OCCCCN(C)C)c1	1	2	0	-10	568*	2	0

Screens (PubChem BioAssay)
